In PubChem BioAssay AID504607 (Sanford-Burnham Center for Chemical Genomics, 2011) one finds inhibition data, which are given here for 89 compounds.

Out of some 6,200 compounds screened, about 4,800 (77%) were called active.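 How the source made its calls: active means mean inhibition at 8 µM reaching about 37%, which flags the compound as non-specific (limit read from the data); inactive means the rest.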 The set was probably picked from earlier hits. These entries were drawn from the full list.

In general, inhibition refers to the drop in the measured response relative to a control, in per cent.

The nature of the assay: luminescence decrease from intact luciferase reporter – cell-based, single concentration, SaOS-2, counter-screen for Mdm2/MdmX interaction inhibitor project, confirmation (AID 504607).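 Further: p53-null SaOS-2 cells with luciferase driven by a doxycycline-inducible promoter; compound on cells about two nights before reading with doxycycline added after day one.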 The note with it: SaOS-2 full-length luciferase counterscreen, at 8 µM, hits give high values. On the technique in general: A reporter such as luciferase makes a cellular process visible.
For `Cc1cccc(Nc2ccccc2C(=O)NCc2ccco2)c1C`, the inhibition was 39.6% (active).
The result for `COc1cccc2cc(C(N)=O)/c(=N\NC(=O)c3ccccc3)oc12` reads 137% (active); that for `COc1cc(NC(=O)c2cncc(-c3ccc(C#N)cc3)c2)cc(C(=O)Nc2cccc(C(F)(F)F)c2)c1`, 21.1% (inactive).
The result for `Cc1nc2ccccc2nc1N/N=C/c1ccc(O)cc1O` reads 46.2% (active).
The result for `Cc1c(CN2CCC(CO)(CCOc3ccccc3)CC2)[nH]c2ccc(Cl)cc12` reads 53.7% (active).
Regarding `CCCCn1c(-c2cccc(C)c2)nc2cc3[nH]c(=O)c(C(C)C)nc3cc21`, the inhibition was 91.6% (active).
Turning to `CC1CN(C(=O)CCC(=O)NCCCN2CCC(Cc3ccccc3)CC2)c2cc(Cl)ccc2O1` (centres undefined), the inhibition is 40.4% (active).
Consider `Cc1ccc(-c2csc(NC3OC(=O)c4ccccc43)n2)cc1` (centres undefined), for which the inhibition is 23.7% (inactive).
The result for `Cc1ccc(C)c(N2CCN(C(=O)CCCCCn3c(=S)[nH]c4ccc(N5CCOCC5)cc4c3=O)CC2)c1` reads 60.1% (active); that for `CC(=O)c1ccc(Oc2cc(C)nc(-n3nc(C)cc3C)n2)cc1`, 78.7% (active).
The same measure for `CCOc1ccccc1NC(=O)Cn1nnc(C(=O)NCc2cccs2)c1N`: 80.5% (active).
As for `O=C(Nc1ccc2ccccc2c1)Nc1ccc2snnc2c1`, the inhibition was 44.4% (active).
The result for `COc1cccc(/C=N/Nc2cc(C)nc(-c3ccccc3O)n2)c1O` reads 55.6% (active).
Regarding `Cc1cc(C(=O)COC(=O)CNC(=O)c2ccc(F)cc2)c(C)n1Cc1ccco1`, the inhibition is 98.9% (active).
The same measure for `COc1cccc(CNC(=O)c2nnn(CC(=O)Nc3cc(Cl)ccc3C)c2N)c1`: 47.8% (active); for `COc1cccc(NC(=O)[C@H](Cc2c[nH]c3ccccc23)NC(=O)[C@@H]2Cc3ccccc3CN2)c1`: 53.2% (active).
The result for `Cc1ccccc1C(CC(=O)c1cccs1)C(C#N)C#N` (centres undefined) reads 45.1% (active); that for `CC(Nc1nc(C(F)(F)F)nc2ccccc12)c1cccs1` (centres undefined), 50.3% (active).
The result for `Cn1cc(/C=C/c2nc3ccccc3c(=O)n2-c2cccc([N+](=O)[O-])c2)c2ccccc21` reads 90.7% (active).
As for `Cc1c(Cl)c([N+](=O)[O-])nn1Cc1ccc(C(=O)N/N=C\c2cc(Cl)ccc2O)o1`, the inhibition was 32.4% (inactive).
Turning to `O=C(NC(=S)Nc1ccc2oc(=O)ccc2c1)c1ccc(-c2cccc(Cl)c2Cl)o1`, the inhibition is 68.2% (active).
The same measure for `c1ccc(C2CCC(N3CCC(N4CCCCC4)CC3)CC2)cc1` (centres undefined): 38.2% (active); for `COc1ccc(CS(=O)/C(Cl)=C(/Cl)C(=O)Nc2ccc(OC)nc2)cc1` (centres undefined): -0.43% (inactive).
The same measure for `COc1cc2c(cc1OC)C(C)N(S(=O)(=O)c1cnc(Cl)c(Cl)c1)CC2` (centres undefined): 45.3% (active).
On to `CC(Nc1nc(N2CCCC2)nc2ccccc12)c1ccccc1` (centres undefined), for which the inhibition was 88.5% (active).
The result for `COc1ccc(NC(=O)c2cc(-c3cc(OC)c(OC)c(OC)c3)nc3ccccc23)c(OC)c1` reads 58.2% (active); that for `Cc1cccc(NC(=O)Nc2cccc(Oc3c(F)c(F)c(F)c(F)c3F)c2)c1`, 32.5% (inactive).
In the case of `O=C(/C=C/c1ccc(Cl)c([N+](=O)[O-])c1)c1cccnc1`, the inhibition was 67.5% (active).
The same measure for `Cc1ccc(N(Cc2cc(=O)[nH]c3ccccc23)C(=O)CCl)cc1`: 25.3% (inactive).
For `COc1ccc(CCn2c(=N)c(C(=O)NCC3CCCO3)cc3c(=O)n4cccc(C)c4nc32)cc1OC` (centres undefined), the inhibition was 54% (active).
`O=C(CSc1cccc2cccnc12)N/N=C/c1cccnc1`: the inhibition is 68.1% (active).
The result for `Cc1oc2c(c1C(=O)N1CCOCC1)C(=O)c1ccccc1C2=O` reads 56.8% (active); that for `O=C(CCCN1C(=O)/C(=C/c2cccs2)SC1=S)Nc1ccc(O)cc1`, 43% (active); that for `COc1ccccc1-n1nnnc1S(=O)(=O)Cc1ccc(Cl)cc1`, 52.1% (active).
For the compound `N#CC1=C(N)Oc2cc(O)ccc2C1C1CCCCC1` (centres undefined), the inhibition was 56.5% (active).
The result for `COC(=O)C1=C(Nc2ccc(C)cc2)C=C(C)C(C(=O)OC)C1c1ccc(F)cc1` (centres undefined) reads 61.3% (active); that for `CC(=O)Nc1nc(C)c(-c2csc(Nc3ccc(S(N)(=O)=O)cc3)n2)s1`, 31.7% (inactive); that for `Cc1ccc(CS(=O)(=O)c2ncc(Cl)c(C(=O)Nc3nnc(C)s3)n2)cc1`, 50.9% (active).
The same measure for `Cc1ccc2occ(/C=N/NC(=O)c3ccccc3C)c(=O)c2c1`: 34.4% (inactive); for `N#Cc1ccc(C(=O)Nc2nc(-c3cccs3)c(C(=O)C(F)(F)F)s2)cc1`: 54.4% (active); for `COc1ccc(CNC(=O)C[C@H]2C[C@H](C(=O)N3CCOCC3)[C@@]3(CCC4CCCC4)c4[nH]c5ccc(Cl)cc5c4CCN3C2=O)cc1OC`: 39.6% (active).
Take `Cc1cccc(N(C)C(=O)c2cc3c(=O)[nH]c4ccc(C)cc4c3s2)c1`: the inhibition was 43.4% (active).
The same measure for `O=C(/C=C/c1ccc(Cl)c([N+](=O)[O-])c1)c1ccc(O)cc1`: 59.3% (active); for `Cc1ccccc1C(=O)N1CCN(c2ccc(NC(=O)c3cccs3)cc2)CC1`: 65.1% (active).
The same measure for `Cc1cccc(Nc2nc3c(S(=O)(=O)c4ccccc4)nnn3c3ccccc23)c1C`: 94.3% (active); for `COc1ccccc1N1CCN(C(=O)c2cc(=O)c3cc(C)cc(C)c3o2)CC1`: 101% (active); for `CN1CCN(CCCNC(=O)c2ccc(/C=C3\Oc4ccccc4N(Cc4ccc(Cl)cc4)C3=O)cc2)CC1`: 62.6% (active).
For the compound `Cn1cc([N+](=O)[O-])c(C(=O)Nc2cnn(Cc3ccc(F)cc3)c2)n1`, the inhibition was 74.9% (active).
For `Oc1ccccc1N1CCN(c2ncnc3sc(-c4ccccc4)cc23)CC1`, the inhibition is 58.6% (active).
The result for `O=[N+]([O-])c1c(NCCO)cc(Sc2nc3ccccc3s2)c2nonc12` reads 50.4% (active); that for `N=c1c2c(-c3ccccc3)c(-c3ccccc3)n(Cc3ccccc3)c2ncn1CCCO`, 62% (active).
Consider `O=C(N/N=C\c1cc2c(cc1Cl)OCO2)c1ccc(Br)s1`, for which the inhibition is 94.6% (active).
Consider `O=C1NC(Nc2nc3ccccc3s2)(C(F)(F)F)C(=O)N1C1CCCCC1` (centres undefined), for which the inhibition was 73.6% (active).
The same measure for `c1ccc2c(c1)C(=NC1CCCCC1)NC2=NC1CCCCC1`: 42.2% (active).
The same measure for `COc1cccc(-c2nnc(NC(=O)c3ccc(S(=O)(=O)N(CC(C)C)CC(C)C)cc3)o2)c1`: 24.3% (inactive); for `CC1(C)CCSC(/C=C/c2ccccc2)=N1`: 30.5% (inactive); for `Cc1c(C(=O)N/N=C/c2ccccc2)[nH]c2c([N+](=O)[O-])cccc12`: 48.3% (active).
With `N#Cc1cccc(NC(=O)COC(=O)c2ccccc2C(=O)c2ccc(Cl)c([N+](=O)[O-])c2)c1`, the inhibition was 50.4% (active).
Turning to `Brc1ccc2ncnc(NCc3cccnc3)c2c1`, the inhibition was 26.8% (inactive).
As to `CCCCCCCCCCOC(=O)Cn1c(COc2ccc(C)cc2)[n+](C)c2ccccc21`, the inhibition is 59.5% (active).
The same measure for `CCN1C(=O)/C(=C\N2CCN(c3cccc(Cl)c3)CC2)SC1=S`: 72.2% (active); for `Cc1noc(C)c1-c1ccc2ncnc(NC(C)c3ccco3)c2c1` (centres undefined): 59.8% (active).
As for `Cc1ccc(C(=O)N/C(=C/c2ccc(-c3cccc([N+](=O)[O-])c3)o2)C(=O)NCCCN(C)C)cc1`, the inhibition was 44.1% (active).
The same measure for `NC(=O)c1sc2nc3c(c(-c4ccccc4)c2c1N)CCC3`: 43.5% (active).
The same measure for `Oc1c(Br)cccc1/C=N/Nc1c(F)c(F)c(F)c(F)c1F`: 56.7% (active); for `Cc1ccc(-n2[nH]c(C)c(/C=N/NC(=O)c3cccc([N+](=O)[O-])c3)c2=O)cc1C`: 46.2% (active).
The result for `O=C(Oc1c(-c2ccco2)oc2ccccc2c1=O)c1cccnc1` reads 90.3% (active); that for `Cc1nc(/N=C(\N)NC(=O)NC2CCCCC2)nc2ccccc12`, 34.4% (inactive); that for `Cc1ccc(-c2nc3ccccc3[nH]2)cc1NC(=O)c1sc2ccccc2c1Cl`, 18.5% (inactive).
As to `O=C(NC(=O)c1ccccc1N1CCCCC1)Nc1ccc(Br)cc1`, the inhibition is 86.3% (active).
The same measure for `CC1CCCCC1NC(=O)/C(C#N)=C/C=C/c1ccccc1[N+](=O)[O-]` (centres undefined): 57.2% (active); for `Cc1cccc(NS(=O)(=O)c2ccc(-c3cnc(C4CC4)o3)cc2)c1`: 63.9% (active); for `CCN1/C(=C\c2ccc3ccccc3[n+]2CC)Sc2cc(C)ccc21`: 25% (inactive).
As for `O=C1/C(=C/c2ccc(F)cc2)SC(=S)N1CCCC(=O)N1CCCCC1CCO` (centres undefined), the inhibition is 23.7% (inactive).
Consider `COc1ccc(CNC(=O)C(c2ccc(O)cc2)N(Cc2ccco2)C(=O)c2snc(C(N)=O)c2N)cc1` (centres undefined), for which the inhibition was 88.8% (active).
The result for `Oc1ccc(Br)cc1/C=N/Nc1ccccn1` reads 20% (inactive); that for `O=S(=O)([N-]c1nc2ccccc2nc1-[n+]1ccc(Cc2ccccc2)cc1)c1ccc(Br)s1`, 56.5% (active); that for `CCc1ccc2c(c1)C1(NN=C(c3ccccc3)S1)C(=O)N2` (centres undefined), 40.3% (active).
The result for `COc1ccc(C(C(=O)NC2CCCCC2)N(C(=O)CCl)c2ccccc2Cl)cc1` (centres undefined) reads 78.5% (active).
The same measure for `CN(c1ccccc1)S(=O)(=O)c1cc(C(=O)N2CCN(c3ncccn3)CC2)ccc1Cl`: 83.9% (active); for `COc1ccc(-c2cc(C(=O)N(C)CC(=O)Nc3ccccc3Cl)c3ccccc3n2)cc1OC`: 79% (active).
In the case of `COc1ccc(C(=O)NC2CCCc3c2cnn3-c2cccc(C)c2C)c(OC)n1` (centres undefined), the inhibition is 54.8% (active).
The same measure for `Oc1cccc(/C=N/Nc2ccc(Cl)nn2)c1O`: 45.7% (active).
The same measure for `O=C(COc1ccccc1F)Nc1nc(-c2ccccn2)cs1`: 47.2% (active); for `COc1ccc(C(=O)O/N=C(\N)Cc2ccc(Cl)cc2Cl)cc1OC`: 47.8% (active); for `O=C(Nc1ccncc1)c1c(F)cccc1F`: 38.9% (active).
The result for `CCCC(=O)Nc1nc2ccc(NC(=O)c3cccnc3)cc2s1` reads 108% (active); that for `COc1cccc2sc(N(CCCN(C)C)C(=O)CCS(=O)(=O)c3ccccc3)nc12`, 21.2% (inactive); that for `Cc1ccc(C2CC(=O)NC(SCC(=O)OCc3ccccc3)=C2C#N)o1` (centres undefined), 55.9% (active).
